Rab9 prom act: Rab9 promoter activation; Huh7 Rab9 promoter-luciferase reporter, luminescence, 24 h; Potency, µM (series often up to 9.22 µM), without a hit: at the highest dose activation, negative = inhibition, actives largely listed as activators; 2.8% of 320,000 active; also: % of control where 0% means no effect; nearly all actives have a fitted effect of over 60% in size
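Stable Rab9-luc Huh7, 1500 cells/well, 2 h settle; cmpd in DMSO, 24 h, 37 °C/5% CO2; luciferase reagent 10 min RT; luminescence.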
FLuc modulator: inhibits or activates purified firefly luciferase, miR-21 counter-screen. P08659. purified FLuc, Km substrates, luminescence inhibition. Potency, µM (top dose mostly 57.5 µM), inactives show at the highest dose activity change, negative = inhibition, hits mostly inhibitors. 6.9% of 360,000 active;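 also: plate controls were vehicle for no effect and reference inhibitor for full effect; nearly all actives have a fitted effect of over 55% in size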
Target sequence (P08659 whole entry, looked up): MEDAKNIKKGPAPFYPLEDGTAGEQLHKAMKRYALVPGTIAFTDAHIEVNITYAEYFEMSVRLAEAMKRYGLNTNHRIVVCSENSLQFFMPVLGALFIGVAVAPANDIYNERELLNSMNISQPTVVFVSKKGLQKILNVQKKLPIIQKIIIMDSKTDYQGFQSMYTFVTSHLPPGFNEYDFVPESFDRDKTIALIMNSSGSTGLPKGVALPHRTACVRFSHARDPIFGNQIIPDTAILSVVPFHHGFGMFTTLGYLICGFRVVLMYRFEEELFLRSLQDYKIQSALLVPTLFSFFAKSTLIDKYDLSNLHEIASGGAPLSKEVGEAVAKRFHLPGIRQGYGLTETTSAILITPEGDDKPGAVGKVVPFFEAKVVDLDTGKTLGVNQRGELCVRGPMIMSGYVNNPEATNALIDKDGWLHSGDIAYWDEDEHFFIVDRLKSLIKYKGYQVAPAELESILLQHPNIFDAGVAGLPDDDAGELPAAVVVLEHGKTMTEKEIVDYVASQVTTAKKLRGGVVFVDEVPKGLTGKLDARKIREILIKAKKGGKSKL
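Purified P. pyralis luciferase, 10 nM final, with Km-level 10 uM D-luciferin and 10 uM ATP in 50 mM Tris acetate pH 7.5, 10 mM Mg acetate, 0.01% Tween-20, 0.05% BSA; 6-point qHTS titration about 60 µM downward; luminescence read.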
ELG1 genotoxic: inducers of genotoxicity in HEK293T ELG1-luciferase cells; HEK293T ELG1-luciferase reporter, luminescence, 16 h; Potency, µM (highest dose often 46 µM), without a hit: at the highest dose activity change, positive = activation, actives largely listed as activators; 1.3% of 330,000 active; AID 504466; also: % of control where 0% means no effect; nearly all actives have a fitted effect of over 60% in size
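Quantitative HTS format in 1536-well plates. HEK293T ELG1-luciferase reporter cells receive test compound and are incubated 16 hr at 37 °C, 5% CO2; ONE-Glo added, 30 min room temperature, then luminescence read.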
NPC1 promoter act: activates the NPC1 promoter | Huh7 NPC1 promoter luciferase reporter, 24 h | Potency, µM (series often up to 9.22 µM), inactives show at the highest dose activation, usual class: activators | 2.4% of 320,000 active | AID 485313; also: % of control where 0% means no effect; nearly all actives have a fitted effect of over 60% in size
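Luciferase expression driven by the NPC1 promoter was measured in stably transfected Huh7 cells after a 24 h compound incubation, using a luciferase reagent and a luminescence read.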
ELG1 DNA repair: inhibitors of ELG1-dependent DNA repair in HEK293T cells. HEK293T ELG1-luciferase reporter, luminescence, 16 h; DNA damage induced by 5-fluorouridine. Potency, µM (titrated, usually from 46.1 µM), for inactives: top-dose activity change, negative = inhibition, hits mostly inhibitors. 2.3% of 330,000 active. AID 504467; also: % is scaled to controls: 0 for no effect and ±100 for the full control effect; nearly all actives have a fitted effect of over 55% in size
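HEK293T cells expressing luciferase-tagged ELG1 (2,000/well) received 5-Fluorouridine plus compound or DMSO for 16 hr at 37 °C. Luciferase was read by ONE-Glo luminescence after 30 min at room temperature.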
SMN2 splice up: SMN2 splice variant enhancement; HEK293 SMN2-luciferase splicing reporter, luminescence, 30-36 h; Potency, µM (titrated, usually from 46.1 µM), without a hit: at the top dose activity change, positive = activation, hits mostly activators; 2.8% of 210,000 active; AID 1458; also: % of control where 0% means no effect; nearly all actives have a fitted effect of over 55% in size
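qHTS luciferase splicing reporter: luminescence rises when SMN2 exon 7 is included in transfected HEK293 cells. Compound exposure lasted 30-36 h at 37C, with 4.5 mM final sodium butyrate as control, followed by a ONE-Glo read.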
* marks the source's active call; other numbers are inactive results; u = inconclusive; x = no result given; [ ] = another dose, or the depositor's remark. Compounds with a hit are over-represented: about 9.2% of the library has one in this group of screens. Calls follow the shape of the dose curve; as a rule, active = well fitted curve in the direction sought with a large enough effect; inconclusive = small, poorly fitted or top-dose-only effect, or another doubt; inactive = no such curve, though single readings can be large; an effect the other way counts as inactive or inconclusive. Potency is read from the fitted curve at half-maximal effect.

SMILES | Rab9 prom act | FLuc modulator | ELG1 genotoxic | NPC1 promoter act | ELG1 DNA repair | SMN2 splice up
CCCc1nn(C)c(C(=O)Nc2ccccc2)c1Cl | 1.12µM* | 7.57µM* | u | 3.55µM* | u | -29.5%
CCOc1ccc(C(=O)C2CCN(CC(=O)Nc3ccccc3N3CCOCC3)CC2)cc1 | -5.9% | 1.7% | 2.2% | -7.0% | 20.6µM* | -34.5%
COc1ccc(S(=O)(=O)NNC(=O)c2ccc(-n3c(C)ccc3C)cc2)cc1 | -4.3% | -0.6% | 8.7% | 1.9% | 28.7% | x
Cc1c(NC(=O)/C=C/c2ccc(S(=O)(=O)N3CCOCC3)cc2)c(=O)n(-c2ccccc2)n1C | 3.2% | -2.9% | -0.2% | -1.3% | -13.9% | x
COc1ccc(C)c2sc(NC(=O)C3=COCCO3)nc12 | 15.1% | 5.36µM* | 16.4µM* | 13.7% | u | u
CCCCn1c2c(c(=N)c3ccccc31)CCC2 | -38.9% | 0.2% | -10.0% | -34.4% | 1.64µM* | x
Cc1cccc(NC(=S)NCc2ccc(F)cc2)c1C | -4.1% | -1.2% | -2.4% | -2.0% | 13.7% | x
CCC(=O)NC1CCN(C(=S)NC)CC1 | 0.0% | -0.2% | 3.2% | -3.0% | 9.4% | x
Cc1ccc(/C=N/NC(=O)CSc2nnc(-c3ccc(Cl)cc3)n2-c2ccccc2)o1 | -2.6% | 4.9% | -7.7% | -1.8% | u | x
O=C(COc1ccccc1[N+](=O)[O-])Nc1cccnc1 | u | u | u | 28.8% | u | x
O=C(NCCN1C(=O)S/C(=C\c2ccc(Cl)cc2)C1=O)c1ccc(F)c(S(=O)(=O)N2CCOCC2)c1 | u | -13.5% | u | u | u | 6.3%
O=C(/C=C/c1ccccc1Cl)c1ccc[nH]1 | 26.7% | 7.57µM* | u | 9.6% | u | 19.1%
COc1ccc2nc(-c3cccc(N)c3)[nH]c2c1 | 2.51µM* | 2.39µM* | u | 1.58µM* | u | x
c1ccc(N2CCN(c3ncnc4sc5c(c34)CCC5)CC2)cc1 | -0.8% | -0.1% | -5.8% | -2.3% | 16.4µM* | -30.0%
Cc1ccc(-n2ccn(CC(=O)NCCc3ccccc3)c(=O)c2=O)cc1C | 21.2% | -11.3% | 2.6%[9.26 µM] | 17.2% | 0.0% | x
CCCCOc1ccc(CNC(=O)C2CCN(c3nnc(-n4cccc4CNc4ccc(C)cc4)s3)CC2)cc1 | x | -0.9% | x | x | x | -47.9%
CC(=O)c1cccc(NC(=O)CSc2nc(C3CC3)nc3ccccc23)c1 | 0.0% | -3.4% | -18.8% | -4.2% | -15.0% | x
CCN(C(=O)Cn1c(C(=O)OC)cc2oc3ccccc3c21)c1cccc(C)c1 | x | -12.2% | x | x | x | -24.2%
COc1cccc(/C=N/Nc2ncnc3scc(-c4ccccc4)c23)c1OC | -6.6% | 12µM* | -17.3% | 1.7% | 14.6µM* | -10.0%
O=C(N/N=C\c1cccc(OC(=O)c2ccco2)c1)c1ccc2c(c1)OCO2 | 25.0% | 1.69µM* | 14.6µM* | 23.8% | u | u
CCN(CC)S(=O)(=O)c1cccc(-c2nnc(SCCCC(=O)c3ccccc3)o2)c1 | 1.8% | u | -6.5% | -0.1% | u | -33.5%
CC(C)(C)C(=O)Nc1ccc(C(=O)N/N=C/c2ccccc2OC(=O)c2ccc(Cl)cc2)cc1 | -20.0% | -9.6% | -0.1% | -11.0% | 18.4µM* | -82.2%
N#Cc1c(N)nc2c(c1-c1cccnc1)CCCCC2 | 5.3% | 4.8% | -17.5% | 4.1% | 13µM* | -6.9%
Cc1c(C(=O)NCCCN2CCOCC2)oc2c1C1(CCC2)SCCS1 | 2.4% | -17.1% | 0.9% | -2.3% | u | 4.6%
Cc1cccc(C(=O)NC2=NCCS2)c1 | 0.708µM* | 8.49µM* | u | 1.26µM* | u | x
SMILES | Rab9 prom act | FLuc modulator | ELG1 genotoxic | NPC1 promoter act | ELG1 DNA repair | SMN2 splice up
COc1ccc(NC(=O)c2ccc3snnc3c2)cc1 | 2.82µM* | 9.53µM* | u | u | u | 12.6µM*
O=C(NC(=S)Nc1cccnc1Cl)c1ccco1 | u | 15.1µM* | 8.4% | 21.9% | u | 14.6%
Cc1nn2c3c(cnc2c1-c1ccccc1)C(=O)CCC3 | u | 15.1µM* | u | u | u | -1.3%
CCOC(=S)SCC(=O)N1CCc2ccccc2C1C1C(=O)CCCC1=O (centres undefined) | -6.8% | -1.9% | 2.2% | -2.2% | 16.5% | -8.6%
CC(=O)NS(=O)(=O)c1ccc(NC(=O)/C=C/c2cn(-c3ccccc3)nc2-c2ccccc2)cc1 | -3.8% | 9.53µM* | 0.5% | -2.8% | 10.8% | 7.6%
CCC(=O)Nc1cccc(NC(=O)c2ccc3c(c2)OCCO3)c1 | u | 16.9µM* | 7.2% | u | u | 12.6µM*
NC(=O)c1sc2nc(-c3ccccc3)ccc2c1N | 3.16µM* | 2.13µM* | u | 1.78µM* | u | x
CSc1ccc(/C=N/n2c(C)cc(C)cc2=O)cc1 | 2.82µM* | 15.1µM* | 10.3µM* | u | u | u
O=C(OCc1cc(=O)n2ccsc2n1)c1ccc(O)cc1O | 23.0% | u | u | u | u | x
Cc1ccc(N=Cc2c(O)n(-c3cc(Cl)ccc3N3CCOCC3)c(=O)c3ccccc23)cc1C | -10.0% | u | -3.2% | -3.9% | u | -5.1%
Cc1cc(=O)n2[nH]c(COc3ccccc3)nc2n1 | -5.8% | u | -5.4% | 1.4% | 16.9% | 5.6%
COc1ccc(S(=O)(=O)N(C)c2ccc(C(=O)Nc3cccnc3)cc2)cc1 | -0.8% | 1.5% | -20.3% | 10.5% | 23.1µM* | x
CCOC(=O)Nc1ccc2nc(N3CCCCCC3)sc2c1 | u | 7.57µM* | 10.3µM* | u | u | x
CCN(C(=O)NCc1noc2ccccc12)c1cc(C)ccc1C | x | -10.9% | x | x | x | x
Cc1ccc(C)c(Oc2coc3cc(OCC(=O)Nc4ccccc4C(C)C)ccc3c2=O)c1 | -2.0% | 0.2% | -7.5% | -9.4% | 25.9µM* | -32.1%

Screening data: PubChem BioAssay, National Center for Advancing Translational Sciences (NCATS)
